# PubChem BioAssay
# The source made the active and inactive calls. Unless noted, how the calls were made is not given here.
# How the values were obtained:
# [1] = Wnt pathway potentiators raising nuclear beta-catenin – imaging, WNT3A-conditioned medium, mouse C2C12, NPC library, primary screen (AID 1117326; in the data active means nuclear beta-catenin stimulation mostly above about 4.2%, no sharp cut-off; inactive means mostly below about 10%); settings: stronger effect = higher value
# [2] = stimulators of insulin release from INS-1E, primary screen, cell-based, 5 mM glucose, NPC library (AID 1117329;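 active means compound raises insulin release from rat beta cells at 5 mM glucose, no numeric limit stated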); settings: rat INS-1E insulin secretion, at 10 µM, stronger effect = higher value
# [3] = growth inhibition of GSK3B-pretreated HCT116 cells – cell-based, CellTiter-Glo, 0.2 to 20 µM (AID 1117336;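 active means compounds lowering colon cancer cell viability after pretreatment blocking the GSK3B kinase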); settings: HCT116 viability after GSK3B inhibitor, at 20 µM, stronger effect = higher value
# [4] = inhibition of endothelial tube formation, primary screen, imaging, VEGF stimulated, CD31 staining, tube area, NPC library (AID 1117340;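 active means compound that reduces growth-factor-driven endothelial tube area in a mixed cell culture, no cutoff stated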); settings: VEGF-stimulated ADSC/ECFC co-culture, at 10 µM, stronger effect = higher value
# [5] = GLP1 release stimulators, primary, NCI-H716, NPC library (AID 1117341;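 active means compound raises GLP1 secretion from the human gut endocrine cells, with no numeric limit stated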); settings: NCI-H716 cells, at 10 µM, stronger effect = higher value
# [6] = HCT116 colon cancer cell growth inhibition, primary screen, CellTiter-Glo luminescence, NPC library (AID 1117342;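 active means compounds that lower survival of HCT116 colon cancer cells in the luminescence readout, no numeric limit stated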); settings: at 20 µM (top of the series)
# [7] = reduced SW480 viability measured with CellTiter-Glo, NPC library, primary (AID 1117343;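 active means compounds that lower viability of the colon cancer cells in the luminescence readout, with no numeric limit stated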); settings: CellTiter-Glo luminescence; at 20 µM (top of the series)
# [8] = NPC library primary testing for decreased DLD-1 cell viability via CellTiter-Glo (AID 1117346;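 active means compounds that lower survival of DLD-1 colon cancer cells in the luminescence readout, no cutoff given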); settings: DLD-1 viability, CellTiter-Glo luminescence; at 20 µM (top of the series)
# [9] = liver-stage malaria parasite load reduction – cell-based, known kinase inhibitor set, luminescence, hepatoma host viability (AID 624392); settings: Plasmodium liver stage in hepatoma cells, luciferase luminescence, concentration not given here; liver cell % of control: measured here: host liver cell viability; parasite % of control: stronger effect = lower value;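 further: infected cells incubated roughly two days before readout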
# [10] = altered dexamethasone sensitivity, NF-kB reporter, cell-based, luciferase, IL-1B stimulus (AID 624486); settings: IL-1B + dexamethasone, luminescence; percent of negative control (+Dex): actives lie on both sides, concentration not given here; z-score: measured here: IL-1B alone, no Dex;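 on percent of negative control (+Dex): 100% = mean signal of vehicle control wells on the plate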
# [11] = C. elegans survival during P. aeruginosa infection – whole organism (AID 651566);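 further: tested at 14 µM; sign flipped so higher z means a lower ratio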; settings: C. elegans killed by P. aeruginosa, survival ratio
# [12] = pro-inflammatory signaling induction in mouse macrophages – cell-based, murine, luminescence (AID 652131); settings: murine macrophage pro-inflammatory reporter, stronger effect = higher value
# [13] = inducers of IRF3 signaling, differentiated THP-1 – cell-based, PMA-stimulated THP-1, luminescence (AID 1053176); settings: PMA-differentiated THP-1, IRF3 reporter luminescence; stronger effect = higher value
# [14] = MELAS cybrid and Rieske KO viability enhancers – cell-based, MELAS cybrids, Rieske KO mouse fibroblasts, CellTiter-Glo, primary screen (AID 1508586;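 active means mean z-score across replicates of 1.96 or higher in either the MELAS or the Rieske mutant cell line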;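 further: z relative to plate mean and SD of compound and empty wells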); settings: low glucose
# [15] = MELAS cybrid survival, CellTiter-Glo 48 h, stronger effect = higher value
# [16] = Rieske KO mouse fibroblast survival, CellTiter-Glo 72 h
SMILES,nuclear beta-catenin stimulation ([1]; at 10 µM),"nuclear beta-catenin stimulation ([1]; stimulation, at 2 µM) [%]",insulin secretion stimulation [2],viability decrease [3],tube area decrease [4],GLP1 secretion stimulation [5],inhibition of viability [6],viability decrease (inhibition) [7],viability decrease (inhibition) [8],liver cell % of control [9] [%],parasite % of control [9],percent of negative control (+Dex) [10],z-score [10],z-score [11],z-score [12],fraction signal [13],"z-score [14, 15]","z-score [14, 16]"
CN1CCC[C@@H]1c1cccnc1,-0.7% (inactive),1.5,1.5% (inactive),-2.3% (inactive),12.5% (inactive),3.1% (inactive),-5.8% (inactive),25.8% (inactive),-23.3% (inactive),–,–,–,–,–,–,–,–,–
COc1cc2ncn(-c3cc(O[C@@H](C)c4ccccc4Cl)c(C(N)=O)s3)c2cc1OC,–,–,–,–,–,–,–,–,–,100,110% (inactive),124% (inactive),2.36,-0.555 (inactive),-0.639 (inactive),-0.002 (inactive),-0.552 (inactive),0.815
CS(=O)(=O)CCNCc1ccc(-c2ccc3ncnc(Nc4ccc(OCc5ccccc5)c(Br)c4)c3c2)o1,–,–,–,–,–,–,–,–,–,107,127% (inactive),82% (inactive),-0.54,0.135 (inactive),2.09 (inactive),0.0015 (inactive),0.203 (inactive),-0.567
C[C@@H](Oc1cc(-n2cnc3ccc(OC4CCN(C)CC4)cc32)sc1C(N)=O)c1ccccc1Cl,–,–,–,–,–,–,–,–,–,70.4,183% (inactive),73% (inactive),-2.66,-0.3 (inactive),-1.72 (inactive),-0.008 (inactive),-0.022 (inactive),-0.0227
O=C1NC(=O)C(c2ccccc2)=C1Nc1ccccc1,–,–,–,–,–,–,–,–,–,106,119% (inactive),99.5% (inactive),0.395,0.425 (inactive),-0.099 (inactive),-0.014 (inactive),-0.614 (inactive),-0.425
CCCC(=O)O[C@]1(C(=O)CCl)[C@@H](C)C[C@H]2[C@@H]3CCC4=CC(=O)C=C[C@]4(C)[C@@]3(F)C(=O)C[C@@]21C,3.8% (inactive),-0.1,3% (inactive),0.4% (inactive),36.7% (inactive),-0.4% (inactive),70.5% (active),99.8% (active),47% (inactive),–,–,–,–,–,–,–,–,–
O=S(=O)(CCNCc1ccc(-c2ccc3ncnc(Nc4ccc(OCc5cccc(F)c5)c(Cl)c4)c3c2)o1)c1ccccc1,–,–,–,–,–,–,–,–,–,108,102% (inactive),96.5% (inactive),-0.355,-0.37 (inactive),3.07 (inactive),-0.004 (inactive),0.171 (inactive),-0.45
Fc1ccc(Oc2nccc(-c3c(-c4ccc(F)cc4)ncn3C3CCNCC3)n2)cc1,–,–,–,–,–,–,–,–,–,104,122% (inactive),107% (inactive),1.11,-1.01 (inactive),7.24 (active),0 (inactive),-0.283 (inactive),-0.391
